Most compounds without a hit are left out; they make up all but 6.9% or so of the library.
BAZ2B inh = qHTS Assay for Inhibitors of BAZ2B. actives 4.4% (n = 360,000). AlphaScreen BAZ2B-H3K14Ac peptide displacement. Potency, µM (titrated, usually from 114 µM), for inactives: top-dose activity change, negative = inhibition, usual class: inhibitors. Bromodomain adjacent to zinc finger domain protein 2B (Homo sapiens), Q9UIF8; also: % is scaled to controls: 0 for no effect and ±100 for the full control effect; nearly all actives have a fitted effect of over 60% in size
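BAZ2B 50 nM plus b-H3(5-23)K14Ac 50 nM, PBS pH 7.4/0.01% Tween-20, 30 min RT; compound added (max 110 uM), 30 min RT; streptavidin donor/Ni-chelate acceptor beads 10 ug/mL final, 20 min dark; AlphaScreen read.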
HP1b binding inh = HTS for Inhibitors of HP1-beta Chromodomain Interactions with Methylated Histone Tails; Chromobox protein homolog 1 (Homo sapiens), P83916; AlphaScreen HP1-beta / biotin-H3K9me3 peptide binding; Potency, µM (doses to about 114 µM), for inactives: at the top dose activity change, negative = inhibition, most hits filed as inhibitors; actives 0.56% (n = 390,000); AID 540317, 2011; also: nearly all actives have a fitted effect of over 70% in size
Target sequence (P83916 whole entry, looked up): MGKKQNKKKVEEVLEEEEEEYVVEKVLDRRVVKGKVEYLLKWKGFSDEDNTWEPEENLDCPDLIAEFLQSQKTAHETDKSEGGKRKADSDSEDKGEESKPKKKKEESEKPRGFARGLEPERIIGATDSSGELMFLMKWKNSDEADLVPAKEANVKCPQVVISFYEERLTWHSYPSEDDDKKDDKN
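HP1-beta protein (50 nM final) preincubated 30 min at room temperature with biotinylated H3(1-18)K9me3 peptide (50 nM) in PBS pH 7.4, 0.01% Tween-20, then compound added for 30 min. AlphaScreen streptavidin donor/nickel chelate acceptor beads (10 ug/mL final), 30 min dark, luminescence read.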
VDR inh = Inhibitors of the vitamin D receptor (VDR): qHTS; Vitamin D3 receptor (Homo sapiens), P11473; VDR-SRC2-3 peptide fluorescence polarization, 2 h; Potency, µM, without a hit: max response, negative = inhibition, usual class: inhibitors; actives 0.93% (n = 400,000); AID 504847, 2011; also: % is scaled to controls: 0 for no effect and ±100 for the full control effect
Target sequence (P11473 whole entry, looked up): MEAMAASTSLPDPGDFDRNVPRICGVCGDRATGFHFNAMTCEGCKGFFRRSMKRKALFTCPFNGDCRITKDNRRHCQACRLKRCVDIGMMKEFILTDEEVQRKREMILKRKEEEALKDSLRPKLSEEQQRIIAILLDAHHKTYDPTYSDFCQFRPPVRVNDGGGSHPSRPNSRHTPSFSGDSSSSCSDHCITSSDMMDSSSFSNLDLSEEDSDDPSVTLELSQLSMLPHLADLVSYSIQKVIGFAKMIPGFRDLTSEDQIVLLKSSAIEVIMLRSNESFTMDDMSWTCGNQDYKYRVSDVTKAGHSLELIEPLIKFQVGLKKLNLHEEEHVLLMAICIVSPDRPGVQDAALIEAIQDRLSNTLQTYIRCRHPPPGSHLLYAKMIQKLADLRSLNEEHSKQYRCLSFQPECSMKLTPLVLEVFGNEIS
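Fluorescence polarization assay of small-molecule disruption of VDR binding to coregulator peptide SRC2-3. Compounds and controls pin-transferred, then read after 2 h incubation at ambient room temperature.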
JMJD2A Tudor inh = qHTS Assay for Inhibitors of JMJD2A-Tudor Domain; Lysine-specific demethylase 4A (Homo sapiens), O75164; AlphaScreen JMJD2A-Tudor / H3K4me3 peptide binding; Potency, µM (titrated, usually from 114 µM), without a hit: top-dose activity change, negative = inhibition, actives largely listed as inhibitors; actives 4.4% (n = 390,000); also: % is scaled to controls: 0 for no effect and ±100 for the full control effect; nearly all actives have a fitted effect of over 50% in size
PLK1 PBD block = qHTS for Inhibitors of PLK1-PDB (polo-like kinase 1 - polo-box domain): Primary Screen. Potency, µM, without a hit: max response, negative = inhibition, hits mostly inhibitors. AID 720504, 2013. Serine/threonine-protein kinase PLK1 (Homo sapiens), P53350. actives 2.8% (n = 360,000). Plk1 PBD binding of FITC phosphopeptide, fluorescence polarization; also: series mostly up to about 57 µM; % is scaled to controls: 0 for no effect and ±100 for the full control effect; nearly all actives have a fitted effect of over 65% in size
L3MBTL1 block = qHTS Assay for the Inhibitors of L3MBTL1. Lethal(3)malignant brain tumor-like protein 1 (Homo sapiens), Q9Y468. AlphaScreen L3MBTL1–H3K9me1 peptide binding. Potency, µM (top dose mostly 57.1 µM), for inactives: at the highest dose activity, negative = inhibition, actives largely listed as inhibitors. actives 0.66% (n = 230,000). AID 485360, 2010; also: % is scaled to controls: 0 for no effect and ±100 for the full control effect; nearly all actives have a fitted effect of over 60% in size
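Displacement of a biotinylated histone H3(1-15) peptide monomethylated at Lys9 (75 nM) from L3MBTL1 (50 nM) was measured by AlphaScreen after a 30 min room-temperature compound incubation; cefsulodin titration served as intraplate control.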
TbPYK confirm = qHTS of Trypanosoma Brucei Inhibitors: Confirmatory Assay for Cherry-picked Compounds | shares compounds with PLK1 PBD block | AID 720569, 2013 | recombinant TbPYK, Kinase-Glo ATP luminescence | Potency, µM (titrated, usually from 76.9 µM), for the others: at the highest dose activity change, negative = inhibition, most hits filed as inhibitors | actives 67% (n = 890); also: % is scaled to controls: 0 for no effect and ±100 for the full control effect; nearly all actives have a fitted effect of over 70% in size
TbPYK ADP-Glo = qHTS of Trypanosoma Brucei Inhibitors: Orthogonal Assay for Cherry-picked Compounds; Potency, µM (top dose mostly 76.9 µM), inactives show top-dose activity change, negative = inhibition, usual class: inhibitors; actives 62% (n = 890); shares compounds with PLK1 PBD block; recombinant TbPYK, ADP-Glo luminescence, 60 min; also: % is scaled to controls: 0 for no effect and ±100 for the full control effect; nearly all actives have a fitted effect of over 75% in size
* hit, by the source's call; ? = inconclusive; / = no result shown; [ ] = dose if it differs, or a comment. Calls follow the shape of the dose curve; as a rule, active = well fitted curve in the direction sought with a large enough effect; inconclusive = small, poorly fitted or top-dose-only effect, or another doubt; inactive = no such curve, though single readings can be large; an effect the other way counts as inactive or inconclusive. Potency is read from the fitted curve at half-maximal effect.

SMILES | BAZ2B inh | HP1b binding inh | VDR inh | JMJD2A Tudor inh | PLK1 PBD block | L3MBTL1 block | TbPYK confirm | TbPYK ADP-Glo
O=C(O)Cc1cc(F)c(S(=O)(=O)N2CCN(S(=O)(=O)c3ccc4c(c3)OCCO4)CC2)cc1F | / | / | / | -35% | / | / | / | /
O=C(Nc1nc2ccc(S(=O)(=O)N3CCCC3)cc2s1)c1ccccn1 | ? | 11% | -21% | ? | -16% | / | ? | ?
Cc1ccc(/C=C/C(=O)N2CCN(S(=O)(=O)c3ccc(C)c(C)c3)CC2)o1 | ? | ? | ? | 45µM* | 24µM* | -18% | 13µM* | 16µM*
Cn1c2c(c(=O)c3ccccc31)CCCC2 | 4% | 24% | 4% | -10% | -4% | 7% | / | /
Cc1ccc(/C=C/C(=O)NCC2COc3ccccc3O2)o1 (stereo not drawn) | ? | ? | ? | 56µM* | ? | -3% | 25µM* | 22µM*
O=C1C(=Cc2ccccc2O)SC(=S)N1CCCN1CCOCC1 | / | / | / | / | 2.7µM* | / | 4µM* | 3.2µM*
O=S(=O)(Nc1cccc(Cl)c1)c1ccc(-n2cccn2)cc1 | -6% | 38% | -2% | -11% | -14% | 0% | / | /
Oc1ccc(N2CCN(Cc3nc4ccccc4[nH]3)CC2)cc1 | -35% | ? | 3% | 50µM* | -7% | / | 18µM* | 28µM*
CN(C)NC(=S)NC1CC2CCC1C2 (stereo not drawn) | -29% | 24% | -2% | -19% | 2% | / | / | /
O=C1C(Cl)=C(NCCc2ccccc2)C(=O)N1CCc1ccccc1 | 0% | 35% | -2% | 5% | -7% | / | / | /
COc1ccc(OC)c(S(=O)(=O)Nc2cc3c(cc2N2CCCC2)n(C)c(=O)c(=O)n3C)c1 | 50µM* | 7% | ? | 32µM* | 21µM* | / | -21% | ?
CN(C)c1ccc(/C=C/c2ccc3ccccc3[n+]2C)cc1 | 45µM* | ? | 20% | 79µM* | 11% | -9% | ? | 2%
Cc1ccc(-n2c(SCC(=O)Nc3ccc4c(c3)OCO4)nnc2-c2cccs2)cc1 | 11% | 30% | -8% | 56µM* | -5% | 0% | 1.8µM* | 4.5µM*
COc1cc(N2C(=O)C=CC2=O)c(OC)cc1Cl | -15% | 10µM* | 28µM* | 10µM* | 3µM* | 4% | 4.5µM* | 7.1µM*
O=C(NCc1ccccc1)c1ccc2nc(-c3ccco3)c(-c3ccco3)nc2c1 | 50µM* | -94% | 40µM* | 20µM* | 7.5µM* | / | 18µM* | 18µM*
Cc1ccc(-n2c(N)c(C(=O)N3CCN(C)CC3)sc2=S)cc1 | -24% | ? | 25µM* | ? | 3µM* | -6% | 0.63µM* | 4.5µM*
CCN(Cc1ccccc1)Cc1cc(OC)cc(OC)c1 | 33% | 63% | 3% | 34% | -13% | 10% | / | /
Cc1ccc2cc3cc(C(=O)N4CCN(c5ccccc5)CC4)sc3nc2c1 | -2% | 24% | -11% | -1% | / | / | / | /
Cc1cc(NS(=O)(=O)c2c(C(=O)N3CCOCC3)c(C)n(C)c2C)ccc1Br | -22%[57.1 µM] | 33% | -13% | -24% | -7% | / | / | /
C/C=C/c1ccc(OCCCCOc2ccccc2C(C)=O)c(OC)c1 | 31% | 23% | -8% | -8% | 2% | 45% | / | /
Cc1onc(-c2c(F)cccc2Cl)c1C(=O)N1CCCc2ccccc21 | -3% | 40% | 26% | -1% | -2% | 3% | 8.9µM* | 7.9µM*
CC(NC(=O)c1cccc(NC(=O)c2nsc3ccccc23)c1)c1ccccc1 (stereo not drawn) | 2% | 17%[57 µM] | 2% | -9% | / | / | / | /
CCCn1nnnc1NC(=O)COc1ccc(Cl)c(C)c1 | ? | 20% | 5% | -20% | -6% | 0% | / | /
O=C(CN1C(=O)CCSc2ccc(S(=O)(=O)N3CCCC3)cc21)Nc1cccc(Cl)c1 | 1% | 28%[57 µM] | 11% | -14% | / | / | / | /
Cc1ccc(NC(=O)c2ccc(Cl)c(N3C(=O)C=CC3=O)c2)cc1 | 22µM* | ? | 18µM* | 7.9µM* | 3.4µM* | -1% | 5.6µM* | 13µM*
SMILES | BAZ2B inh | HP1b binding inh | VDR inh | JMJD2A Tudor inh | PLK1 PBD block | L3MBTL1 block | TbPYK confirm | TbPYK ADP-Glo
Clc1cccc(OCCn2ccnc2)c1 | -4% | 30% | -10% | -10% | 16% | -3% | / | /
O=C(O)CCc1ccc(-c2ccc(Cl)cc2)o1 | -36% | -23% | ? | ? | ? | / | ? | ?
O=C(NCCCO)c1ccc2nc(-c3ccco3)c(-c3ccco3)nc2c1 | 50µM* | ? | 79µM* | 50µM* | 30µM* | 28µM* | 22µM* | 35µM*
CCOC(=O)Cn1nc(-c2ccccc2)c(-c2ccccc2)nc1=O | -6% | 14% | -12% | -12% | -11% | / | / | /
Cc1cc(N2CCOCC2)ccc1/C=C1/SC(=O)NC1=O | -26% | -1% | -8% | -12% | -11% | / | ? | 40µM*
Cc1cc(-c2ccccc2)n2nc(N)nc2n1 | 2% | 27% | 25% | 7% | 2% | / | / | /
O=C(CSc1nnc(-c2ccco2)c(-c2ccco2)n1)c1ccccc1 | -1% | ? | ? | 45µM* | 17µM* | -2% | 14µM* | 20µM*
CSCC[C@H](NC(=O)[C@H](CC(C)C)NC(=O)CNC(=O)[C@@H]1CCCN1C(=O)[C@H](Cc1ccccc1)NC(=O)[C@H](Cc1ccccc1)NC(=O)[C@H](CC(=O)O)NC(=O)[C@H](Cc1cnc[nH]1)NC(=O)[C@H](CCSC)NC(=O)[C@@H](N)CC(=O)O)C(N)=O | / | / | 4% | / | / | / | / | /
COc1ccc(OCC(=O)OCc2cc(=O)n3nc(C4CCCCC4)sc3n2)cc1 | -12% | ? | -3% | -29% | / | / | / | /
COc1cc(CNCCN2CCOCC2)ccc1OCc1c(Cl)cccc1Cl | -10% | / | / | / | / | 3% | / | /
CCCCn1c(=NC(=O)C(C)(C)Oc2ccc(Cl)cc2)c(C(=O)OCC)cc2c(=O)n3ccccc3nc21 | 5% | 52% | 1% | 1% | / | / | / | /

Compound activity: PubChem BioAssay, National Center for Advancing Translational Sciences (NCATS)
